Shown are actives, neighbours in structure and some others; about 11% of the full set was active somewhere.
Sfp PPTase inh: blocks B. subtilis Sfp PPTase activity; 310,000 compounds, 3.5% hits; Potency, µM, inactives show largest response in the series, negative = inhibition, hits mostly inhibitors; AID 1490; Q9F4F7; Biochemical Sfp PPTase activity, qHTS;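 also: the enzyme is Sfp with the accession as filed and its product quenches rhodamine fluorescence; potency is read from the fitted curve at half-maximal effect; 0% = enzyme reaction without inhibitor and -100% = no enzyme wells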
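Fluorescence-quenching assay: 15 nM Sfp-PPTase preincubated 15 min at room temperature with compound, then 5 uM rhodamine-CoA and 12.5 uM BHQ-2-labelled YbbR peptide added. Fluorescence (ex 525/em 598 nm) read at start and after 30 min; difference gives rate.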
FBPA coupling cs: inhibits coupling enzyme system, counter-screen for aldolase hits. coupling enzyme system counterscreen, AmpLite Red fluorescence. activity change, negative = inhibition, % at 58.2 µM, hits read low. 290,000 compounds, 0.67% hits. AID 2472; in the data active = activity change below about -30%
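Coupling enzymes only (glyceraldehyde-3-phosphate) + compound, at 57.5 uM final, 10 min RT; add substrate/coupling/AmpLite Red mix, 20 min RT; fluorescence ex 525/em 598 nm. Actives flag coupling-system interference.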
G9a inh: G9a (human) methyltransferase inhibition. Q96KQ7. G9a H3K9 monomethylation, AlphaScreen, 2 h. Potency, µM (doses to about 102 µM), inactives show top-dose activity, negative = inhibition, most hits filed as inhibitors. 350,000 compounds, 8.8% hits. AID 504332; also: potency is read from the fitted curve at half-maximal effect; nearly all actives have a fitted effect of over 75% in size
Target sequence (Q96KQ7 913-1193 limits assumed): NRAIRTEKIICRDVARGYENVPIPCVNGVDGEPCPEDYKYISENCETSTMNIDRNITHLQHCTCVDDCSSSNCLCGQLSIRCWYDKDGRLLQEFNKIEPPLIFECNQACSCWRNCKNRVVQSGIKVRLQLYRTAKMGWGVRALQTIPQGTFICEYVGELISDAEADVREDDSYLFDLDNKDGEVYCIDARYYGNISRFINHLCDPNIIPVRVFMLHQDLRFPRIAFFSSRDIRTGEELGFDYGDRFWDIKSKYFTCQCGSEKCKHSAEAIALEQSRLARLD
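Signal arises when biotinylated H3K9 peptide, once monomethylated, bridges streptavidin donor and antibody-captured acceptor beads. Enzyme at 20 nM was preincubated 15 min with test compounds; peptide 500 nM and SAM 20 uM then reacted for 2 h.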
Tau fibril FP: inhibitors of human tau fibril formation; P10636; K18 P301L tau heparin fibrillization, Alexa594 FP, 6 h; 280,000 compounds, 0.39% hits; Potency, µM (highest dose often 57.7 µM), for the others: top-dose activity, negative = inhibition, most hits filed as inhibitors; also: potency is read from the fitted curve at half-maximal effect; nearly all actives have a fitted effect of over 55% in size
Target sequence (P10636 561-689 P618L limits assumed): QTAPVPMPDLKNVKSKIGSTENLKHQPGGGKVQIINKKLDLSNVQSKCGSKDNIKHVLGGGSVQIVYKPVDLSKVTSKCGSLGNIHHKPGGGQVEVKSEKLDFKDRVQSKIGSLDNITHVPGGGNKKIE
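Heparin (20 uM) drove fibril formation of recombinant tau K18 P301L, 15 uM unlabeled with 0.24 uM Alexa 594 label, for 6 hr at 37 C in 100 mM sodium acetate pH 7. Fluorescence polarization (555/632 nm) read 1 hr after 30 uM ThT.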
Tau fluor counter: counter-screen for tau fibril formation inhibitors; Potency, µM (series often up to 57.7 µM), inactives show at the highest dose activity change, negative = decrease; 280,000 compounds, 0.93% hits; tau K18 P301L Alexa594 fluorescence, heparin fibrillization; also: potency is read from the fitted curve at half-maximal effect; nearly all actives have a fitted effect of over 55% in size
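Human K18 P301L tau (15 uM unlabeled plus 0.24 uM Alexa 594-labeled, final) in 100 mM sodium acetate pH 7 was mixed with compound and 20 uM heparin and incubated 6 hr at 37 C.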
Tau ThT inhib: blocks human tau fibril formation measured by thioflavin T. P10636. recombinant tau K18 P301L (four-repeat tau fragment), heparin-induced fibrillization, ThT fluorescence. Potency, µM (top dose mostly 57.4 µM), for the others: at the highest dose activity, negative = inhibition, actives largely listed as inhibitors. 270,000 compounds, 2.1% hits; also: potency is read from the fitted curve at half-maximal effect; nearly all actives have a fitted effect of over 55% in size
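Aggregation was driven by heparin (20 uM final) acting on recombinant tau […] bearing P301L in 100 mM sodium acetate pH 7; fibrils were detected with Thioflavin T.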
The depositor's hits bear a star; ? = inconclusive; / = no result given; [ ] = another dose, or the depositor's remark. Unless noted, calls follow the shape of the dose curve; as a rule, active = well fitted curve in the direction sought with a large enough effect; inconclusive = small, poorly fitted or top-dose-only effect, or another doubt; inactive = no such curve, though single readings can be large; an effect the other way counts as inactive or inconclusive. Unless noted, % is scaled to controls: 0 for no effect and ±100 for the full control effect.

SMILES	Sfp PPTase inh	FBPA coupling cs	G9a inh	Tau fibril FP	Tau fluor counter	Tau ThT inhib
COc1ccc(-n2c(CCC(=O)O)ccc2-c2ccccc2)c(OC)c1	/	/	8.91µM*	-2.2%	-16.0%	-24.2%
CCN1CCN(Cc2ccc(NC(=O)c3ccc(C)c(NC(=O)c4c[nH]c5cc(C(F)(F)F)ccc5c4=O)c3)cc2C(F)(F)F)CC1	79.4µM*	-2.4	?	?	-21.6%	?
CCc1ccc(NC(=O)Cn2c(=O)n(Cc3ccc4c(c3)OCO4)c(=O)c3oc4ccccc4c32)cc1	/	/	-4.2%[59 µM]	-20.2%	-16.8%	12.0%
CCCCn1c(N)c(N(CCOC)C(=O)c2ccc(-c3ccc(Cl)cc3)o2)c(=O)[nH]c1=O	/	/	11.2µM*	/	/	/
CCOC(=O)c1c(NC(=O)c2cc3ccccc3c(=O)o2)sc2c1CCC(C(C)(C)C)C2 (stereo not given)	/	/	13.5%[59 µM]	3.0%	-2.4%	-9.0%
C[C@H]1Cc2c(-c3ccccc3)nc3c(c2CO1)CN(C(=O)Nc1cccc(C#N)c1)CC3	16.5%	-0.3	/	-1.6%[11.6 µM]	-16.5%[11.6 µM]	-5.4%[11.5 µM]
Cc1ccc2nc(N(CCCN(C)C)C(=O)c3ccc4c(c3)CCCC4)sc2c1	?	-1.5	?	5.9%	-15.1%	?
CCC1CCc2nc3sc(C(=O)Nc4ccc(C)cc4)c(N)c3cc2C1 (stereo not given)	/	/	6.2%[59 µM]	-3.7%	-15.8%	?
CCCCCCNCC(=O)N1CCC(Cc2ccccc2)CC1	-12.0%	-1.2	17.8µM*	/	/	/
O=C(c1ccccc1)c1ccc2nc(Nc3cc(Cl)ccc3O)c3nncn3c2c1	/	/	?	?	17.8µM*[quencher]	-9.5%
Cc1ccc(C2C(C#N)=C(N)Oc3c2oc(CO)cc3=O)o1 (stereo not given)	?	-37.7*	?	?	-19.7%	?
CC(=O)c1ccc(NC(=O)CSc2nnc(NC(=O)C3CC3)s2)cc1	-2.3%	/	6.4%	/	/	/
CCC(=O)N1c2ccccc2CC1C(=O)NCCc1ccccc1Cl (stereo not given)	/	/	-31.3%[59 µM]	1.1%	-0.1%	5.1%
CSc1ccc(CNc2ncc(-c3ccccc3)n2C)cc1	/	/	20µM*	-0.4%	-17.1%	-21.3%
Cc1cccc(CC(=O)N2CC(=O)Nc3ccc(C)cc3C2c2ccc(F)cc2)c1 (stereo not given)	/	/	7.3%[59 µM]	2.4%	-17.5%	?
COc1ccc(NC(=O)CSc2nc3c([nH]c4ccccc43)c(=O)n2-c2ccccc2)c(OC)c1	/	/	5.3%[59 µM]	-4.6%	-20.8%	7.8%
CCN=c1scc(-c2ccc(F)cc2)n1/N=C/c1ccccn1	?	-0.6	15.8µM*	-8.6%	-27.8%	?
COc1cc(-c2nc3ccccn3c2N)ccc1O	-3.0%	-4.6	50.1µM*	/	/	/
Cn1cccc1Cc1nnc(SCC(=O)Nc2nccs2)n1C	22.0%	0.0	?	/	/	/
O=C(Nc1ccc(N2CCCCCC2)cc1)c1cccc(S(=O)(=O)N2CCOCC2)c1	/	/	1.78µM*	/	/	/
O=S(NCc1ccco1)C12CC3CC(CC(C3)C1)C2 (stereo not given)	-29.3%	-4.4	6.31µM*	-7.8%	-3.2%	?
Cc1c(/C=N/NC(=O)CNc2ccccc2)c2ccccn2c1C(=O)c1ccccc1	0.9%	5.1	39.8µM*	15.8%	?	?
COc1ccc(N2CCN(C(=O)c3cn(C4CCCCC4)c(=O)c4c3c3ccccc3n4C)CC2)cc1	/	/	10µM*	10.6%	-25.2%	?
CCCCNc1oc(-c2ccc(OC)cc2)nc1S(=O)(=O)c1ccccc1	50.1µM*	2.4	2.82µM*	-5.4%	-13.6%	?
COCCNCC1C(Oc2ccc(Cl)cc2)C(=O)N1c1ccccc1C (stereo not given)	10.9%	3.1	-19.8%	4.9%	-11.6%	-13.3%
Cc1ccc(-c2nnc(SCC(=O)NC3CCCC3)nc2-c2ccc(C)cc2)cc1	/	/	-32.6%[59 µM]	1.2%	-15.3%	?
CC(C)c1ccc(NC(=O)c2ccc3snnc3c2)cc1	4.9%	/	24.6%	/	/	/
COc1ccc(CCC(=O)N2CCN(c3ccc(OC)cc3)CC2)cc1	9.1%	-2.8	?	/	/	/
Cc1ccc(C)c(CN2CCCN(Cc3ccc(F)cc3)S2(=O)=O)c1	/	/	61.3%[59 µM]	-2.4%	-12.0%	0.1%
